From PubChem BioAssay (Tox21)
Records with an inconclusive call do not appear. Active and inactive are the calls of the source. Unless noted, calls follow the shape of the dose curve; as a rule, active = well fitted curve in the direction sought with a large enough effect in the repeat runs; inconclusive = weak or mixed curves; inactive = no such curve, though single readings can be large; an effect the other way counts as inactive or inconclusive.

Columns and labels:
[1] = qHTS assay for small molecules that induce genotoxicity in human embryonic kidney cells expressing luciferase-tagged ATAD5 (AID 651632); also: nearly all actives have a fitted effect of over 15% in size
In short: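 Genotoxicity read-out via ATAD5-luciferase: HEK293T cells, 16 hr compound incubation at 37C, Amplite detection.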

[2] = qHTS assay for small molecule agonists of the p53 signaling pathway - cell viability (AID 651633; calls by dose curve;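 also: p53RE-bla HCT reporter cells with a stable beta-lactamase p53 reporter; series mostly up to about 83 µM; nearly all actives have a fitted effect of over 30% in size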)
In short: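 p53RE-bla cells, seeded at 4,000 per well and rested 5 h at 37 C/5% CO2, received compounds in DMSO for 16 h at 37 C. CellTiter-Glo was then added, and luminescence was read after 30 min at room temperature to gauge cytotoxicity.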

[3] = qHTS assay for small molecules that induce genotoxicity in human embryonic kidney cells expressing luciferase-tagged ATAD5 - cell viability (AID 651634; calls by dose curve; also: nearly all actives have a fitted effect of over 25% in size)
In short: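 Live-cell protease activity (CellTiter-Fluor, fluorescence) indicates viability. HEK293T cells with luciferase-tagged ATAD5; 15.5 hr compound treatment at 37C.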

[4] = qHTS assay for small molecule disruptors of the mitochondrial membrane potential - cell viability (AID 720634; calls by dose curve;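 also: human HepG2 liver cancer cells; series mostly up to about 83 µM; nearly all actives have a fitted effect of over 20% in size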)
In short: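 Human hepatoma HepG2 cells were treated for 1 hr with test chemicals, then given m-MPI dye and CellTiter-Glo. Cell viability reflects luminescence proportional to cellular ATP.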

[5] = qHTS assay for small molecule disruptors of the mitochondrial membrane potential (AID 720635)
In short: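 HepG2 cells (2,000/well) attached overnight at 37C, then took compound for 1 hr at 37C, 5% CO2. Mito-MPS dye was added for 30 min; fluorescence was read at 490/535 nm (monomers) and 540/590 nm (aggregates).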

[6] = qHTS assay to test for compound auto fluorescence at 590 nm (red) in HepG2 cells (AID 720674)
In short: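 Rose Bengal sodium served as the red fluorophore standard. HepG2 monolayers (overnight attachment, MEM with 10% FBS) were exposed to test compounds for 1 hr at 37 C and read at Ex 540/Em 590 nm.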

[7] = qHTS assay to test for compound auto fluorescence at 535 nm (green) in HepG2 cells (AID 720675)
[8] = qHTS assay to test for compound auto fluorescence at 460 nm (blue) in HEK293 cells (AID 720678)
In short: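 After cell attachment (4-5 hr, 37C), compounds were pinned onto HEK293 monolayers in 10% dialyzed FBS medium. The blue channel (405/460 nm) was read following overnight culture. Equivalency was calculated against triamterene.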

[9] = qHTS assay to test for compound auto fluorescence at 590 nm (red) in HEK293 cells (AID 720679)
In short: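 Plates of HEK293 cells (10% dialyzed FBS) are treated with 23 nL compound or DMSO vehicle after a 4-5 hr attachment period, incubated overnight at 37C, and read for red fluorescence at 540/590nm.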

[10] = qHTS assay to test for compound auto fluorescence at 535 nm (green) in HEK293 cells (AID 720680)
[11] = qHTS assay to test for compound auto fluorescence at 460 nm (blue) in HEK293 cell free culture (AID 720681)
In short: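 Test compounds were pinned into cell-free culture medium (DMEM with 10% FBS) and fluorescence was read directly at Ex/Em 405/460 nm. Signals were expressed as fluorescence equivalents of triamterene, with DMSO vehicle as control.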

[12] = qHTS assay to test for compound auto fluorescence at 535 nm (green) in HEK293 cell free culture (AID 720682)
In short: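 Cell-free medium (DMEM, 10% FBS) receives compound or DMSO by pintool. Plate read directly at Ex 485/Em 535 nm. Signal converted to fluorescein equivalency.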

[13] = qHTS assay to test for compound auto fluorescence at 590 nm (red) in HEK293 cell free culture (AID 720683)
In short: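 Tox21 10K library compounds were pinned into cell-free DMEM with 10% FBS and fluorescence was read at excitation 540 nm. Activity is expressed as Rose Bengal sodium equivalency.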

[14] = qHTS assay to test for compound auto fluorescence at 590 nm (red) in HepG2 cell free culture (AID 720684)
In short: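 Red fluorescence (540 nm excitation, 590 nm emission) was measured after compound transfer into cell-free MEM supplemented with 10% FBS. Values are equivalencies against Rose Bengal sodium.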

[15] = qHTS assay to test for compound auto fluorescence at 460 nm (blue) in HepG2 cell free culture (AID 720685)
In short: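 Compound (23 nL) or DMSO pinned into cell-free MEM with 10% FBS; blue fluorescence read at 405/460 nm excitation/emission, expressed as auto-fluorescence equivalency to triamterene.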

[16] = qHTS assay to test for compound auto fluorescence at 535 nm (green) in HepG2 cell free culture (AID 720686)
[17] = qHTS assay to test for compound auto fluorescence at 460 nm (blue) in HepG2 cells (AID 720687)
In short: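 Cells (2,000/well in MEM with 10% FBS) attached overnight at 37 C, then were exposed to compound or DMSO for 1 hr at 37 C, 5% CO2. Fluorescence read at Ex/Em 405/460 nm, expressed as triamterene-equivalent signal.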

[18] = biological target: Glucocorticoid receptor (Homo sapiens) (UniProt P04150); assay: qHTS assay to identify small molecule agonists of the glucocorticoid receptor (GR) signaling pathway (AID 720691; active = well fitted activation curve with a large enough effect in the signal ratio in the repeat runs, not every such curve was filed as active; the % refers to the signal ratio)
Sequence of Glucocorticoid receptor (Homo sapiens) (P04150 whole entry, looked up): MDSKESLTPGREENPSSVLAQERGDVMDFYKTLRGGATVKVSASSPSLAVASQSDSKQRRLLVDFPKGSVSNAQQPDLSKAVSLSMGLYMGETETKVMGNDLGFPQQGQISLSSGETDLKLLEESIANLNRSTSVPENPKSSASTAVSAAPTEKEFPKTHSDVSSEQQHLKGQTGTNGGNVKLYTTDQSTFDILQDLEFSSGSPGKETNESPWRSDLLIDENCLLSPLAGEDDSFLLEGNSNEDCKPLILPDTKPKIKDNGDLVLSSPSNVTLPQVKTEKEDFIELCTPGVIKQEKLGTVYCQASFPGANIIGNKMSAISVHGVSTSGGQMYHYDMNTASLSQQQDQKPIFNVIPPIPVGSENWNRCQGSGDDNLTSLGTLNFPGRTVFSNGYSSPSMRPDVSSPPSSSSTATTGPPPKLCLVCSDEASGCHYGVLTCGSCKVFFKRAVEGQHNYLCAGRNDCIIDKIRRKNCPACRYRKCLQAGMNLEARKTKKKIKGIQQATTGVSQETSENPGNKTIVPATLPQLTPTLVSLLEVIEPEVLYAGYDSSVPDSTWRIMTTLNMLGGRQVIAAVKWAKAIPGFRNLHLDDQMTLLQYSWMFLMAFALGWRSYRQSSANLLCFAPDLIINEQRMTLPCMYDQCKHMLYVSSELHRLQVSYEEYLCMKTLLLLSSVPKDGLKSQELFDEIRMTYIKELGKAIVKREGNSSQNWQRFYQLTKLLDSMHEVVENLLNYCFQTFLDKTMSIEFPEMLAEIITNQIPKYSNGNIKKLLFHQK
In short: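 Beta-lactamase reporter activity, read as fluorescence intensity, was measured in GR-bla HeLa cells exposed to compounds for 18 h at 37 C and then loaded with LiveBLAzer B/G FRET substrate for 2 h at room temperature.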

[19] = biological target: Glucocorticoid receptor (Homo sapiens) (UniProt P04150); assay: qHTS assay to identify small molecule antagonists of the glucocorticoid receptor (GR) signaling pathway (AID 720692; active = well fitted inhibition curve with a large enough effect in the signal ratio in the repeat runs, not every such curve was filed as active; the % refers to the signal ratio)
In short: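 Fluorescence from cleaved LiveBLAzer B/G FRET substrate reports GRE-driven beta-lactamase in HeLa cells; compounds are tested against 5 nM dexamethasone (final) over 18 h at 37 C, substrate incubation 2 h at room temperature.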

[20] = qHTS assay for small molecule agonists of the p53 signaling pathway (AID 651631; calls by dose curve; also: nearly all actives have a fitted effect of over 15% in size)
In short: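 p53RE-bla HCT-116 cells; compounds 16 h, 37 °C; LiveBLAzer B/G FRET substrate 2 h RT; fluorescence intensity read-out, qHTS format.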

Measured: Potency

COC(=O)N/N=C/c1c[n+]([O-])c2ccccc2[n+]1[O-]
not listed: [18] | [19] | [20]
inactive: all other assays above

CCCc1ccc(O)c(OC)c1
not listed: [20]
inactive: all other assays above

C/C=C(\C)C=O
not listed: [1] | [2] | [4] | [5] | [18] | [19]
inactive: all other assays above

Cc1ccc(O)c(C(=O)c2ccccc2)c1
not listed: [1] | [2] | [4] | [5] | [18] | [19]
inactive: all other assays above

CC(CC(=O)Cl)CC(C)(C)C (stereo not drawn)
not listed: [9] | [18] | [19] | [20]
inactive: all other assays above

Cc1ccc(O)c([N+](=O)[O-])c1
not listed: [11] | [18] | [19] | [20]
inactive: all other assays above

CCN1CCN(C(=O)N[C@@H](C(=O)N[C@@H]2C(=O)N3[C@@H]2SC(C)(C)[C@H]3C(=O)O)c2ccccc2)C(=O)C1=O
not listed: [11] | [18] | [19] | [20]
inactive: all other assays above

Cc1cccc(N)n1
not listed: [18] | [19] | [20]
inactive: all other assays above

C=CCCCCCCCCOC(C)=O
not listed: [19] | [20]
inactive: all other assays above

CC(C)(C)C(=O)CCc1ccc(Cl)cc1
not listed: [9] | [18] | [19] | [20]
inactive: all other assays above
